The list is not random: actives were taken first. Their share in the collection is about 0.71%.
FXIa mix inh: blocks human factor XIa in pooled compound mixtures; AID 680; inhibition, % at 5 µM; purified FXIa, fluorogenic substrate; 0.19% of 62,000 active; P03951;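 further: each value is inhibition by a whole ten-compound pool holding the compound; 0% = enzyme with no mixture and 100% = wells lacking enzyme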
C1s inh: human complement C1s inhibition. mean inhibition % of two 10-compound mixtures (stronger effect = higher value), % at 5 µM (by protocol). purified C1s, fluorogenic AMC substrate, pooled mixtures. AID 538. 0.16% of 62,000 active. P09871;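 active means inhibition above 20% in each of the two 10-compound mixture wells holding the compound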;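 further: 0% = enzyme wells lacking compound mixture and 100% = no-enzyme blank wells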
FXIIa mix inh: blocks human factor XIIa in pooled compound mixtures; P00748; purified FXIIa, fluorogenic substrate; inhibition, % at 5 µM; 0.2% of 62,000 active; AID 684;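 further: 0% = enzyme without compound and 100% = no enzyme blank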
Target sequence (P00748 20-372 limits assumed): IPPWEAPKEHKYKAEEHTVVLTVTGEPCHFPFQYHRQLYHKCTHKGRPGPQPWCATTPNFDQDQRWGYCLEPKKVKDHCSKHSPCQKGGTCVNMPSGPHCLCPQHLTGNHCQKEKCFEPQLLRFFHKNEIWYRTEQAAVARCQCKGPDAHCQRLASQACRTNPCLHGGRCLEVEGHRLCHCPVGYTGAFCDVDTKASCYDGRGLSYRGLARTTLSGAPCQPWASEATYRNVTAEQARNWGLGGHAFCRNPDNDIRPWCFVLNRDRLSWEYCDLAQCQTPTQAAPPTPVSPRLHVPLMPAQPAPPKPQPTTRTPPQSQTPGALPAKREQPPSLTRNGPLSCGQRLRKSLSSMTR
Target sequence (P00748 373-615 limits assumed): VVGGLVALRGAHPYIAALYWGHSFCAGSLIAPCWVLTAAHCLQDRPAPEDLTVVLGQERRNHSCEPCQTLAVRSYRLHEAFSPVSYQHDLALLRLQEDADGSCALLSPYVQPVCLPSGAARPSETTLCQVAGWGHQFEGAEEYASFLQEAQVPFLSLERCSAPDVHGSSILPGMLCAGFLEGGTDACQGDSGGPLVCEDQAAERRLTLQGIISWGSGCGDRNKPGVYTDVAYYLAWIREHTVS
CatG inh: blocks human cathepsin G enzyme activity. P08311. 0.2% of 62,000 active. purified enzyme, AMC-tetrapeptide fluorescence, pooled mixtures. AID 581. inhibition, % at 5 µM (by protocol);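 active means inhibition above 20% in each of the two mixture wells holding the compound; inactive means inhibition of 20% or less in either well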;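 further: 0% = enzyme control without mixture and 100% = blank lacking enzyme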
mHtt clearance: compounds clearing mutant huntingtin protein. inhibition, % at 1.5 µM. AID 853. HeLa Exon1htt(103Q)mCFP, aggregate imaging; zero = plate's median compound well. 0.42% of 47,000 active;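 active means inhibition of aggregate fluorescence above about 70%, also judged a hit by eye on the cell image, limit read from the data, passing the limit was not always enough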;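 further: cells exposed to compound for three days before fixation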
Starred values were filed as active, the others as inactive; / = no result shown. Unless noted, no stated cut-off is given here; in the data, active means inhibition above about 20% (passing the limit was not always enough); inactive means the rest.

SMILES | FXIa mix inh | C1s inh | FXIIa mix inh | CatG inh | mHtt clearance
CCOC(=O)c1c(NC(=O)c2csc(C)c2)sc(C(C)=O)c1C | 5.0 | 9.3 | 1.8 | 6.3 | 78.2*
CCOC(=O)c1c(NC(N)=O)sc(C)c1C | 28.9* | 19.1 | 6.6 | 15.4 | 1.6
CCN(CC)S(=O)(=O)c1ccc2oc(C(=O)NCc3ccc(F)cc3)c(C)c2c1 | -0.2 | -9.2 | 5.6 | 10.3 | /
C=C(C)c1cccc(C(C)(C)NC(=O)N2CC(C)OC(C)C2)c1 (configuration not stated) | 2.4 | -1.6 | 21.9* | -2.2 | /
COc1ccc(C(=O)c2c[nH]c3ccccc23)cc1 | 0.3 | 4.4 | 6.4 | 0.7 | -38.1
COC(=O)c1ccc(C(=O)OC)c(NC(=O)c2ocnc2C)c1 | 0.6 | 13.9 | 11.6 | 9.9 | /
O=C(COc1ccc(Cl)cc1)OCC(=O)N1CCCCCC1 | 27.0* | -0.1 | 0.0 | -1.6 | /
Cc1ccc(-n2c(SCC(=O)N3CCCC3)nc3c(c2=O)SCC3)cc1 | 6.8 | 20.9* | 0.6 | 11.0 | /
COc1cc(OC)cc(C(=O)NCc2cccnc2)c1 | -9.9 | -25.1 | 4.3 | -7.1 | 75.2*
Cc1cccc(OCC(=O)Nc2cc(C)c(C)cc2O)c1 | 1.0 | 1.0 | -14.6 | 7.1 | 26.4
CC(C)OC(=O)c1cccnc1SCc1cc(=O)n2ccccc2n1 | 1.0 | -39.6 | 2.0 | -9.2 | -29.1
CC(c1cccnc1)N(CCN(C)C)C(=O)Nc1ccc(Cl)cc1 (configuration not stated) | / | / | / | / | -320.3
Cc1cccc(-n2c(Cc3cc(=O)[nH]c(=O)[nH]3)nnc2SCC(=O)N2CCCCC2)c1 | 21.3* | -5.1 | 11.4 | -0.5 | -32.1
CCOC(=O)c1c(NC(=O)CSc2nnc(-c3ccccc3C)n2C)sc(C(C)=O)c1C | 7.7 | -19.8 | 4.6 | -0.8 | 75.8*
COc1ccc(-n2c(SCC(=O)N3CCN(c4ccccc4)CC3)nc3c(c2=O)SCC3)cc1 | 4.3 | 0.4 | -18.4 | 6.4 | /
COc1cc(C)nc(NS(=O)(=O)c2ccccc2)n1 | 6.8 | 22.1* | 2.6 | 9.0 | 20.5
O=C(NCC1(N2CCOCC2)CCCCC1)c1ccc(Cl)c(S(=O)(=O)NCc2ccco2)c1 | 5.4 | 1.7 | 8.1 | -0.6 | 28.9
CCN(CC)S(=O)(=O)c1ccc(C(=O)N2CCN=C2SCc2cccnc2)cc1 | -4.5 | -53.4 | -3.0 | -0.8 | 23.4
CC(OC(=O)c1cccc(NS(C)(=O)=O)c1)C(=O)Nc1ccc(N2CCOCC2)cc1 (configuration not stated) | 11.0 | -1.6 | 6.8 | 4.7 | 42.6
COC(=O)C1C(=O)c2c([nH]c(C(=O)OCC3CCCO3)c2C)CC1C (configuration not stated) | -1.7 | -36.0 | -0.8 | 1.6 | /
CN(C)/C=C1\C(=O)c2ccc(N(C)C)nc2CC1c1ccccc1 (configuration not stated) | 9.0 | 4.9 | -11.1 | 6.8 | /
C=C(C)c1cccc(C(C)(C)NC(=O)N2CCCC2)c1 | / | / | / | / | -4.6
Cc1ccc(NC(=O)c2ccccc2N(C)S(C)(=O)=O)cc1C | / | / | / | / | -22.6
Cc1cccc(OCC(=O)Nc2cc(C)ccc2O)c1 | 12.7 | 6.3 | -2.9 | 2.5 | 84.8*
O=C(Cn1cc([N+](=O)[O-])cn1)N1N=C(C(F)F)CC1(O)C(F)F (configuration not stated) | / | / | / | / | -117.3
SMILES | FXIa mix inh | C1s inh | FXIIa mix inh | CatG inh | mHtt clearance
Cc1ccc(Cn2c(NCCc3ccccc3)nc3c2c(=O)n(C)c(=O)n3C)cc1 | 9.1 | 6.5 | 1.5 | 5.7 | 71.2*
COc1cccc(CNC(=O)c2ccccc2N)c1 | 7.4 | -32.3 | 0.4 | 22.1 | 81.5*
CC1(C)NC(=O)N(CC(O)COC2CCCCC2)C1=O (configuration not stated) | 2.9 | -1.6 | 20.1* | -4.1 | /
O=C(NCCN1CCOCC1)c1cc2ccccc2o1 | 8.8 | 5.3 | 34.2* | -1.4 | /
CCOC(=O)c1c(-c2ccc(C)o2)csc1NC(=O)CN1CCN(CC)CC1 | 5.9 | 59.1* | 5.6 | 13.4 | /
O=C(Nc1ccc(CN2CCOCC2)cc1)c1cc2ccccc2o1 | -1.8 | -1.2 | 12.4 | 0.0 | /
CCOC(=O)N1CCC(c2cc(=O)n3[nH]c(C)c(-c4ccc(F)cc4)c3n2)CC1 | 6.0 | -2.4 | 12.4 | 1.4 | 81.5*
C=CCn1c(NCCc2ccccc2)nc2c1c(=O)n(C)c(=O)n2C | / | / | / | / | -61.0
COc1ccc2c(c1)CCc1c(C(=O)NCc3cccnc3)noc1-2 | 12.7 | 18.9 | 3.1 | 87.2* | 21.0
